Usually inhibition stands for the change of the read-out against control, counted positive when it falls. One may read the viability as a read-out of living cells in per cent, often relative to untreated cells.

Values joined by “and” are separate entries in the source; they are usually repeats but may differ in a detail not shown here. Identical values can stand only once. Where a structure was tested more than once in an assay, its records may differ in their call. Active and inactive are the calls of the source. Unless noted, no rule for the calls is given here.

The nature of test [1]: kinase inhibitors against Plasmodium liver-stage infection, cell-based, known kinase inhibitor set, luminescence, hepatoma host viability (AID 624392).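 Also: infected cells incubated roughly two days before readout.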 Particulars: Plasmodium liver stage in hepatoma cells, luciferase luminescence, concentration not given here; liver cell % of control: measured here: host liver cell viability; parasite % of control: stronger effect = lower value.
Test [2] deals with Hepatitis C virus NS3 helicase. Briefly: HCV NS3 helicase inhibitors, primary screen, biochemical, fluorescence polarization, LOPAC1280 library (AID 687035; in the data active = inhibition above about 37%). To be noted: Purified HCV NS3 helicase, Cy5-dT15 ssDNA binding fluorescence polarization; stronger effect = higher value; concentration not given here.
Test [3] in a line: Cy5 fluorescence quenching or enhancement artefacts, artefact control for HCV NS3 helicase inhibitor project, biochemical, LOPAC1280 (AID 687037). Particulars: Cy5-DNA-NS3h complex fluorescence interference counterscreen. (Counterscreens check selectivity or assay interference.)
Test [4] is described as follows: phospholipid biosynthesis inhibitors in animal cells, primary screen, cell-based, LOPAC library, screen 4 (AID 1347384). To be noted: phospholipid biosynthesis inhibition screen, at 10 µM.
Test [5] can be described thus: viability rescue of complex I mutant cybrids, primary screen, cell-based, galactose medium, ATP luminescence (AID 1645843;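 active = z-score of at least 1.8 in each of two replicates, scored against plate mean and spread of sample wells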;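 also: positive z means more ATP and so rescue of galactose-driven cybrid death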). To be noted: complex I mutant cybrid cells, 72 h, stronger effect = higher value.
A short description of test [6]: liver-stage malaria parasite growth inhibition, primary screen, cell-based, HepG2, luciferase luminescence, HepG2 viability (AID 624349; in the data active = parasite load remaining mostly below about 12%, no sharp cut-off; inactive = mostly above about 10%;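 also: 100% = mean of DMSO negative control wells on the same plate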). Particulars: P. berghei liver stage in HepG2, luciferase luminescence, concentration not given here; parasite load remaining: stronger effect = lower value; viability: measured here: HepG2 viability without parasites.
A short description of test [7]: LFS_MB_1R medulloblastoma cell growth inhibition, synergistic combos for chromothripsis tumors, cisplatin or BGB combos (AID 1671452; in the data active = inhibition above about 80%;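 also: cells exposed for 96 hours before readout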). To be noted: LFS_MB_1R medulloblastoma cells, stronger effect = higher value.
A short description of test [8]: CRL2098 osteosarcoma cell growth inhibition, synergistic combos for chromothripsis tumors, BGB or cisplatin IC20 combos (AID 1671454; in the data active = inhibition above about 80%;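 also: cells exposed for 96 h before readout; 0% = vehicle DMSO and 100% = killing by high DMSO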). Particulars: CRL2098 osteosarcoma cells, drug combinations, stronger effect = higher value.
A short description of test [9]: HD-MB03 medulloblastoma cell growth inhibition, synergistic combos for chromothripsis tumors, BGB or cisplatin IC20 combos (AID 1671455; in the data active = inhibition above about 83%;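 also: 0% = vehicle DMSO and 100% = high DMSO as cytotoxic control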). To be noted: HD-MB03 medulloblastoma cells, stronger effect = higher value.
A short description of test [10]: UWB1.289 ovarian carcinoma cell growth inhibition, synergistic combos for chromothripsis tumors, BGB or cisplatin combos (AID 1671456; in the data active = inhibition above about 80%;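 also: cells exposed to compound for four days; 0% = vehicle DMSO and 100% = killing by high DMSO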). To be noted: UWB1.289 ovarian carcinoma cells, stronger effect = higher value.
Test [11] in a line: LFS_MB_2R medulloblastoma cell growth inhibition, synergistic combos for chromothripsis tumors, cisplatin combos (AID 1671457; in the data active = inhibition above about 80%;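 also: cells exposed to compound for four days before readout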). To be noted: LFS_MB_2R medulloblastoma cells, stronger effect = higher value.
Test [12] can be described thus: UWB1.289_BRCA1 ovarian cancer growth, cell-based, BGB or cisplatin combinations (AID 1671459; in the data active = inhibition above about 80%). Particulars: UWB1.289 BRCA1 ovarian carcinoma, drug combinations, stronger effect = higher value.
Test [13] in a line: human astrocyte viability loss, single and combined drugs, cytotoxicity control for chromothriptic childhood tumor combination screen, cell-based, BGB or cisplatin IC20 combos (AID 1671460; in the data active = inhibition above about 80%;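 also: cells exposed to compounds for 96 hours before viability readout; 0% = vehicle and 100% = killing control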). Particulars: Human astrocytes, drug combinations, stronger effect = higher value.
Test [14] can be described thus: circadian clock period modulators, cell-based, LOPAC library, luminescence reporter (AID 2774).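 Also: values are relative to mean of DMSO wells on each plate.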 To be noted: circadian reporter cells, at 7 µM, actives lie on both sides.
For test [15], the target named is NAD(+) hydrolase SARM1 (Homo sapiens) (UniProt Q6SZW1). Briefly: SARM1 TIR NADase inhibitors, cell lysate, NAD-Glo luminescence (AID 1508614;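 active = compound whose remaining NAD level is above about 45 nM, limit read from the data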;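 also: higher remaining NAD means stronger inhibition of SARM1 NADase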). To be noted: SAM-TIR HEK293T lysate NADase, at 1 µM, stronger effect = higher value.
Chain of NAD(+) hydrolase SARM1 (Homo sapiens) (Q6SZW1 whole entry, looked up, the tested form may be a part): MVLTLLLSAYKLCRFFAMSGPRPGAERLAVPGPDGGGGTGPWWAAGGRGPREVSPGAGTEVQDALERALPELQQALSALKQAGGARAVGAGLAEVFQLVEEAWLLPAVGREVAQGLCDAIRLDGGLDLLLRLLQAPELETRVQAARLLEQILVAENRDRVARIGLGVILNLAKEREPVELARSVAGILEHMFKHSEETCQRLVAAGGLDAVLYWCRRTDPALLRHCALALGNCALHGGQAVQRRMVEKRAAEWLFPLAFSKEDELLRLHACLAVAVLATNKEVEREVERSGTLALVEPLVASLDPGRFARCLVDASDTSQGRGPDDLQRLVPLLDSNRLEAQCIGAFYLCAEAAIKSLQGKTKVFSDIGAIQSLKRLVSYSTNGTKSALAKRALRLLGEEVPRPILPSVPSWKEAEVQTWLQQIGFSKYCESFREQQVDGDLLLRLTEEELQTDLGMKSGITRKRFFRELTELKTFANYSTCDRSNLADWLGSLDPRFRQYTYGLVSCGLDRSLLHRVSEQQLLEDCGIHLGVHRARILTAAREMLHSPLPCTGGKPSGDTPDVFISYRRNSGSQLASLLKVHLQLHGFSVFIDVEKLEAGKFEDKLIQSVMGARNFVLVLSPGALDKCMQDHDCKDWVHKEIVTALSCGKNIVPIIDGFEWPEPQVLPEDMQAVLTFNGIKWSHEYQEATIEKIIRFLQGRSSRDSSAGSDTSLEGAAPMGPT
For test [16], the target named is Mitogen-activated protein kinase 7 (Homo sapiens) (UniProt Q13164). As to the kind of experiment: ERK5 transactivation activators in reporter cells, primary screen, cell-based, HTS (AID 1508626;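 active = luciferase signal above three times the same-plate solvent-only control wells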;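 also: luciferase driven by Gal4-ERK5 fusion binding five Gal4 sites before minimal TATA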). To be noted: HeLa Gal4-ERK5 transactivation, 18 h, at 5 µM, stronger effect = higher value.
Chain of Mitogen-activated protein kinase 7 (Homo sapiens) (Q13164 whole entry, looked up, the tested form may be a part): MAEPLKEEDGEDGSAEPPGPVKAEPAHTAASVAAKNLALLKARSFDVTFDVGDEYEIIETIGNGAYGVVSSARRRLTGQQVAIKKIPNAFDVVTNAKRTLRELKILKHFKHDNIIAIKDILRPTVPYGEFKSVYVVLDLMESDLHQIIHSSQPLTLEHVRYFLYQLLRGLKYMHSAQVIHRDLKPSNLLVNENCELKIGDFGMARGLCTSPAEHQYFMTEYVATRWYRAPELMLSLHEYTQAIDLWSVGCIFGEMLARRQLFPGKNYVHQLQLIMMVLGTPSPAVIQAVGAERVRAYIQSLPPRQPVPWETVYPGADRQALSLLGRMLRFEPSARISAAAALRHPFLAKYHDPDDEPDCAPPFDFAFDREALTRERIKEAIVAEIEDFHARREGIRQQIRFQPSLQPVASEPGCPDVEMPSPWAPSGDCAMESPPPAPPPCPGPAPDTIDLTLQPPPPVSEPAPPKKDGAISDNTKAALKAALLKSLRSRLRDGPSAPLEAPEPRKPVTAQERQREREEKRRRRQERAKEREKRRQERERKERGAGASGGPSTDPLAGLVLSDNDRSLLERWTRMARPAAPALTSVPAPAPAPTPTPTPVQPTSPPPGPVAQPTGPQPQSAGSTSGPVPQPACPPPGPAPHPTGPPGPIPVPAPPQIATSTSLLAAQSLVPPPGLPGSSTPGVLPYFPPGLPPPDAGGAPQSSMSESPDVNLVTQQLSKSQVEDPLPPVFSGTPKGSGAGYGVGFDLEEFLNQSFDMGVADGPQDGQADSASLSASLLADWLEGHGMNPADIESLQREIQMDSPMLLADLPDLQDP
Where [17] appears, read: measured here: combination with BGB IC40, at 0.05 µM.
Where [18] appears, read: measured here: combination with cisplatin, at 0.5 µM.
The mark [19] stands for this setting: measured here: combination with cisplatin, at 5 µM.
Where [20] appears, read: measured here: combination with BGB at IC20, at 0.5 µM.
Where [21] appears, read: measured here: combination with cisplatin at IC20, at 0.5 µM.
[22] abbreviates: measured here: combo with BGB at IC20, at 0.5 µM.
Where [23] appears, read: measured here: combo with cisplatin at IC20, at 0.5 µM.
[24] abbreviates: measured here: inhibition with BGB combination, at 0.05 µM.
[25] abbreviates: measured here: inhibition with cisplatin combination, at 0.05 µM.
The mark [26] stands for this setting: BGB combination, concentration series, at 5 µM.
Setting [27] is: cisplatin combination, concentration series, at 5 µM.
[28] abbreviates: measured here: combo with BGB IC20, at 0.5 µM.
Where [29] appears, read: measured here: combo with cisplatin IC20, at 0.5 µM.

As to `CC(C)(N)c1ccc(-c2nc3ccccc3nc2-c2ccccc2)cc1`, in [1], the liver cell % of control is 41.6% and 76.6% and 85.6%; the parasite % of control was 0.22% (inactive) and 84.1% (inactive) and 92.8% (inactive).
For `COC(=O)C1=CO[C@@H](O)[C@@H]2C(CO)=CC[C@H]12`, the inhibition in test [2] is -3% (inactive). Moreover, in test [3], the fluorescence ratio (interference) was 1 (inactive). Besides, in test [4], the outcome was inactive. In addition, the z-score in test [5] is -0.175 (inactive).
Take `COc1cc(C(=O)NC2CCN(C)CC2)ccc1Nc1ncc2c(n1)N(C1CCCC1)CCC(=O)N2C(C)C`: in test [1], the liver cell % of control came out at 99.8% and the parasite % of control is 139% (inactive).
On to `COc1ccc(-c2c(-c3ccc(O)cc3O)n[nH]c2C)cc1`, for which, in [5], the z-score is -1.81 (inactive).
On to `N#Cc1c(C2CCNCC2)cc(-c2c(O)cccc2OCC2CC2)nc1N`, for which, in test [6], the parasite load remaining was 29.7% (inactive) and the viability is 88.8%.
For the molecule `Cc1cn([C@@H]2O[C@H](CO)[C@@H](O)[C@@H]2F)c(=O)[nH]c1=O`, the inhibition was -24% (inactive) in test [7] (at 0.5 µM); -37.2% in [7] (setting [17]); -20.9% in test [7] (setting [18]); -19% in test [7] (setting [19]); -20.9% (inactive) in [8] (at 0.5 µM); -6.05% in test [8] (setting [20]). Moreover, the inhibition in [8] (setting [21]) was -15.6%; in test [9] (at 0.5 µM), -11.4% (inactive); in test [9] (setting [22]) it was -16%; in [9] (setting [23]), -8.28%; in test [10] (at 0.5 µM) it was -3.54% (inactive); in [10] (setting [24]), -7.92%. Further, the inhibition in test [10] (setting [25]) was 2.99%; in test [11] (at 0.5 µM), -27.6% (inactive); in test [11] (setting [18]) it was -30.2%; in test [11] (setting [19]) it was -44.4%; in test [12] (setting [26]), -5.53%; in test [12] (at 0.5 µM), -5.97% (inactive). The inhibition in test [12] (setting [27]) is 11.6%; in test [13] (at 0.5 µM), 10.9% (inactive); in test [13] (setting [28]), 14.5%; in test [13] (setting [29]) it was 15.4%.
As to `O=C(Nc1nc2ccccc2n1CCN1CCOCC1)c1cccc([N+](=O)[O-])c1`, in test [6], the parasite load remaining was 33.2% (inactive) and the viability worked out at 151%. Besides, the inhibition in test [2] was -2% (inactive). The fluorescence ratio (interference) in [3] is 1.1 (inactive). Moreover, the result in test [4] was inactive. In [5], the z-score was 1.46 (inactive).
Regarding `COc1ccc(C(=O)CC2(O)C(=O)Nc3c(Cl)ccc(Cl)c32)cc1` (stereo not given), the inhibition in test [7] (at 0.5 µM) was 2.98% (inactive); in test [7] (setting [17]) it was -32.3%; in test [7] (setting [18]), 23.2%; in test [7] (setting [19]) it was 27.4%; in test [8] (at 0.5 µM) it was -4.98% (inactive); in test [8] (setting [20]), 4.02%. Besides, the inhibition in test [8] (setting [21]) was -4.5%; in test [9] (at 0.5 µM), 57.3% (inactive); in test [9] (setting [22]), 58.6%; in [9] (setting [23]), 55.7%; in test [10] (at 0.5 µM), 11.3% (inactive); in test [10] (setting [24]), -8.43%. For the same molecule, the inhibition in [10] (setting [25]) is -6.45%; in test [11] (at 0.5 µM), -4.47% (inactive); in [11] (setting [18]) it was -11.7%; in test [11] (setting [19]), -26.3%; in test [12] (setting [26]), 47.8%; in test [12] (at 0.5 µM), 14.6% (inactive). Moreover, the inhibition in test [12] (setting [27]) is 51.1%; in test [13] (at 0.5 µM), 9.33% (inactive); in [13] (setting [28]) it was 10.9%; in test [13] (setting [29]), 2.7%.
With `O=c1[nH]c(=O)n([C@H]2C[C@H](O)[C@@H](CO)O2)cc1/C=C/Br`, the period change in test [14] was -0.01 h (inactive). In addition, the inhibition in [2] was -1% (inactive). In test [3], the fluorescence ratio (interference) is 1 (inactive).
Take `Nc1nc(N)c(N=O)c(OCC2CCCCC2)n1`: in test [2], the inhibition is -2% (inactive). For the same molecule, in test [3], the fluorescence ratio (interference) is 0.9 (inactive). Moreover, in test [4], the molecule was called inactive. The z-score in [5] was 1.21 (inactive).
For `NC[C@@H]1O[C@H](O[C@H]2[C@@H](O)[C@H](O[C@@H]3[C@@H](O)[C@H](N)C[C@H](N)[C@H]3O[C@H]3O[C@H](CN)[C@@H](O)[C@H](O)[C@H]3N)O[C@@H]2CO)[C@H](N)[C@@H](O)[C@@H]1O`, in test [6], the parasite load remaining is 49.2% (inactive) and 45.9% (inactive); the viability was 48% and 104%. In [15], the remaining NAD was 10 nM (inactive). For the same molecule, the luciferase signal in test [16] is 28 AU (inactive). For the same molecule, in [5], the z-score was 0.135 (inactive).
Consider `C=CC(=O)Nc1cccc(Nc2nc(NC3CCC(N(C)C)CC3)nc3c2ncn3C(C)C)c1` (stereo not given), for which, in [1], the liver cell % of control stood at 43.6% and the parasite % of control was 15.4% (inactive).
In the case of `CN(C)C(=O)[C@H](O)[C@H](Cc1ccccc1)NC(=O)c1cc2cc(Cl)ccc2[nH]1`, the molecule was called inactive in [4]. The z-score in test [5] is 3.02 (active).
As for `Cc1nc(N)sc1-c1ccnc(Nc2ccc(N3CCOCC3)cc2)n1`, in [1], the liver cell % of control was 72.4% and 73.5% and 98.2%; the parasite % of control was 0.414% (inactive) and 0.47% (inactive) and 0.326% (active).
Turning to `O=C1NC(=O)/C(=C/c2ccc(-c3ccc(F)cc3O)o2)S1`, in test [6], the parasite load remaining is 10.7% (active) and the viability was found to be 62.9%. For the same molecule, the inhibition in test [2] was 0% (inactive). In addition, the fluorescence ratio (interference) in [3] is 1 (inactive). Also, the molecule was called inactive in test [4]. Moreover, the z-score in [5] is 1.31 (inactive).

(Values after PubChem BioAssay.)
